Test results published in PubChem BioAssay AID1347426 (Functional Genomics Laboratory (NCATS/FGL), 2020).
About 1,400 (4.5%) of roughly 31,000 sequences were called active. Shown is part of a subset that was picked to be rich in actives. Values without a mark were called inactive.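 Rule for the calls: active = median seed-adjusted z-score above 1 or below -1; inactive = the rest.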

experiment: Novel Modifiers of Survival Motor Neuron (SMN) Protein: Gene Identification via Genome-wide siRNA Screen; details: HEK293T SMN2-luciferase reporter, siRNA knockdown, 72 h; actives lie on both sides;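 note: luminescence tracks full-length SMN protein made from the SMN2 reporter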
Outline: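 HEK293T cells stably expressing an SMN2 splicing/cDNA-luciferase reporter were reverse-transfected with a druggable-genome siRNA library and read by luminescence at 72 hours; hits defined by MAD score above 1.0 or below -1.0.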

Sequence | median seed-adjusted z-score
CAAACUUCCCGAUAGAGAATT against CTDP1 | -2.29 (active)
CUAUGGACAUGUCAAUUGUTT against CCNA2 | 0.136
CAAGCGGACCAGGACCUAUTT against CSDC2 | -0.321
GGUCCUAAGUUUGAAGUCATT against FRMPD2 | -0.329
GCCUGGAUAACAUCACUGATT against AIM2 | 0.0646
GCCGUGCUGAAGGCUCUAATT against KCNE3 | -1.33 (active)
GGAAAGUUCUUUAGACUUATT against ZNF529 | -0.243
CCCUGUCAUCUAUGCUCUATT against CNR2 | 0.33
GAAGUUCAUACUAAGCGUATT against TPR | -1.03 (active)
CAACGAGAAUGACUGCUGATT against PTPDC1 | -0.191
GUGUCCAACAGAUACGGAATT against DSCAM | -0.527
CAACCUUUCUUGUUAGUAATT against DHRS7 | 0.255
CAGAUGCAGCACUCACUUUTT against MMP17 | -0.653
CAACGGCUUCUGUCAUUUATT against SUCLG1 | -0.63
GCACCAUAGUGACACUGAATT against IFNAR2 | -0.219
GAGUCAGGACAAGAAGAUUTT against PHPT1 | 1.27 (active)
GGGACGGAAUAAAUGCUCUTT against NDUFA13 | -0.138
AUGUUUCAAUAGAUCCAGATT against LIMD2 | 0.418
GAUCCAUACUUGGAUGAUATT against PAIP1 | -0.0178
GGCUAGCCCUAGUAUGGAATT against CCAR1 | -1.18 (active)
GCCUGAUAACGUAAUAACATT against ARSA | 0.0938
UGUUGACACUUUUAUCCAATT against ANAPC11 | -0.581
GGAUGAGUACAGAUUUACATT against CLPX | -0.0436
GAAUAUGAAACAUUCGAUATT against GLRX3 | 0.0784
GACUUGGAGUUUCAGGCAATT against XPC | -0.564
GGUCAUGCAGAUUAUGUUATT against TUFM | 1.07 (active)
CUACCGGGCUGACCUCAAATT against GPR153 | -1.08 (active)
CAACGACCGGAGGUAUAAATT against BPGM | 0.408

Sequence | median seed-adjusted z-score
CGACUACAUGUUCAAGAUUTT against RAB3A | -0.0787
CAUCCAGUCUGUAUACGAATT against ACLY | 0.478
CUGUGAUUGUAGUAGAUCATT against SLC19A3 | -0.0232
GAUUAACCAAGGUUGAGAATT against CNGA1 | -1.08 (active)
AGUACUUUGUAUUGGGAUATT against RCE1 | -1.19 (active)
GGUUAAAAGUCGGUCCCAATT against SGCG | 0.886
GAAAGAUGCAAAAGACAAATT against SFPQ | -1.15 (active)
GCAGCUCCGAAUUCAGGAATT against TFE3 | -0.0442
CAAUGUUUACUACAAUGAATT against TUBB2B | 0.935
GAACAACACGACCAACAGATT against PRKD2 | 0.00493
AGAAGUCUGUUGCUAUGCATT against GNB5 | -0.535
GUGGGUAACUGGAACAAAATT against MFGE8 | 0.0367
GCAGAGUCAUGACCAGGGATT against CHST6 | 0.372
GGGUUACCCUGGUCAUUAATT against ZNHIT2 | -0.339
GAAGAUGUAUGGAAUUCUUTT against DARC | 0.0814
GACUUACUUAGAUAUGAGATT against ZNF568 | 0.501
CAGGUUUUCUACAACAACATT against ABCA2 | -1.18 (active)
GGAACAGGAUGAAUAUGCATT against HADHB | -0.188
GCUUUUAUCCUAGACAUCATT against PAQR8 | 0
GAAGAGAUAUUUACACCUUTT against CD47 | 0.0241
UGCUUGGCGACUUCAGUAATT against AKR1C2 | -0.109
AGCUGAUGUUCGAGCAGUATT against ACTL6B | 0.0703
AGAGCGACCUCACCACCAATT against RAB1B | 1.55 (active)
AGAGGUUUGGCAGAAAUACTT against NPFF | -0.631
GAUGCCCAGUGUCCUGUUATT against PIF1 | -0.0455
UGGACUUCGUGGUUCAGCATT against SULT1A1 | -0.26
GCAGAAGACUAGAGAGACUTT against ABCC5 | 0.00533
